We go through 25 molecules from PubChem BioAssay AID1645853 (Buhrlage Lab, Dana-Farber Cancer Institute and Novartis …, 2021).

About 2,000 (4.3%) of roughly 47,000 compounds were called active. Rule as the data show it: active = inhibition above about 30%; inactive = the rest. The entries come from a sample that favours actives as a whole.

This experiment deals with Ubiquitin carboxyl-terminal hydrolase 8 (Homo sapiens) (UniProt P40818). The experiment is described as follows: inhibitors of human USP8 deubiquitinase (AID 1645853). The note with it: purified USP8, Ub-rhodamine cleavage fluorescence, 30 min; at 20 µM; active compounds read high.
Ubiquitin carboxyl-terminal hydrolase 8 (Homo sapiens), sequence (P40818 whole entry, looked up): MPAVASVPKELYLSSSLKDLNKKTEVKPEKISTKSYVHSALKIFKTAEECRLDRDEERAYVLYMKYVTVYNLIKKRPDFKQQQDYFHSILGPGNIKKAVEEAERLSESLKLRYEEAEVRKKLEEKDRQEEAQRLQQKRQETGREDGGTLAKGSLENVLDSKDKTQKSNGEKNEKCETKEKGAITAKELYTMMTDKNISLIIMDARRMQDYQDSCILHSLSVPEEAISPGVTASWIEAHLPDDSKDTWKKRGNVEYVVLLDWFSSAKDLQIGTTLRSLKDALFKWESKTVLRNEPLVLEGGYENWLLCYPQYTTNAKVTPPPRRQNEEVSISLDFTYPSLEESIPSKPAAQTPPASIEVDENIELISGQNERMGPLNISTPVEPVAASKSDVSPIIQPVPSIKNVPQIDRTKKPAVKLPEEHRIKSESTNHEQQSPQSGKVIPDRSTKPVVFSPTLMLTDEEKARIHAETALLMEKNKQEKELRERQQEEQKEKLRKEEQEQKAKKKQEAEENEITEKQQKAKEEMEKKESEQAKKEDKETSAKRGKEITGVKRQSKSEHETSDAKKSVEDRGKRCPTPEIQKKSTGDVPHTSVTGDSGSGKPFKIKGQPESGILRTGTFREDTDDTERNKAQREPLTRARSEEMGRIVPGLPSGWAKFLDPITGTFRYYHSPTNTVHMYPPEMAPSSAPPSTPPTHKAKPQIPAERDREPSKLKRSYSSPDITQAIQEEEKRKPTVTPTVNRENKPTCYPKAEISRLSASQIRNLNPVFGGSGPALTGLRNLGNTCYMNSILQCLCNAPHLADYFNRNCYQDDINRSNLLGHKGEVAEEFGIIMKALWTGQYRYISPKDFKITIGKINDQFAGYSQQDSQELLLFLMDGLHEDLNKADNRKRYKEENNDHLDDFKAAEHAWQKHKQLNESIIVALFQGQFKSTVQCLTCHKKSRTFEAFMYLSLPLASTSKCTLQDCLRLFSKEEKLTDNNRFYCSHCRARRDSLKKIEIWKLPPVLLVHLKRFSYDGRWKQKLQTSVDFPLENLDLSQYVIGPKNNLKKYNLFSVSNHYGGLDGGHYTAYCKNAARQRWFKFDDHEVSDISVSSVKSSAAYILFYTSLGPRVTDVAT
For orientation: inhibition means the relative decrease from the control value, in per cent. For `O=S(=O)(Nc1ccc2[nH]ncc2c1)c1ccccc1Cl`, the inhibition is 47% (active).
To `Cn1c(=O)c(-c2ccc(C(=O)NCc3ccc(F)cc3F)cc2)nc2cccnc21` belongs 15.4% (inactive); to `COc1cc2c(cc1OC)C(c1cccs1)N(C(=O)c1ccc3n[nH]nc3c1)CC2` (stereo not given), 6.71% (inactive).
To `CCC(C)[C@H](NC(=O)[C@@H]1Cc2c([nH]c3ccccc23)C2c3ccccc3C(=O)N21)C(=O)NCCc1ccccc1` (stereo not given in full) belongs -10.4% (inactive).
`CSc1cccc(NC(=O)COc2ccc(C(=O)c3ccccc3)cc2)c1`: the inhibition is -0.948% (inactive).
As for `O=S(=O)(Nc1cccc(O)c1)c1ccc2oc3ccc(S(=O)(=O)Nc4cccc(O)c4)cc3c2c1`, the figure is 9.24% (inactive).
For `CCCCCn1c(=O)c2sccc2n2c(CCC(=O)NC3CC3)nnc12`, the inhibition was 5.66% (inactive).
As for `Nc1c(-c2ccc(Cl)cc2)cnc2c(-c3ccccc3)c(COc3ccccc3)nn12`, the figure is -0.15% (inactive).
As for `Cc1nn(-c2ccccc2)c2[nH]c(=O)c(C#N)c(-c3ccco3)c12`, the figure is 10.2% (inactive).
As for `O=C(CN1CCN(Cc2nc3ccccc3s2)CC1)N1CCc2ccccc21`, the figure is -4.14% (inactive); as for `O=C(CSc1nnc(-c2cccnc2)o1)N1CCN(c2ccc(F)cc2)CC1`, 19% (inactive).
For the molecule `CCOC(=O)c1cc(S(=O)(=O)Nc2ccc(OC)c(Cl)c2)cn1C`, the inhibition was 11.8% (inactive).
Regarding `COc1cccc(C2C3=C(CC(C)(C)CC3=O)Nc3ccccc3N2C(=O)Cc2ccccc2)c1` (stereo not given), the inhibition was 2.23% (inactive).
As for `O=C(Nc1cccc2ccccc12)N1CCN(Cc2ccc3c(c2)OCO3)CC1`, the figure is 61.7% (active); as for `Cc1cccc(NC(=O)N2CCCC3(CCCN3C)C2)c1` (stereo not given), -319% (inactive); as for `Cc1ccc(CC(=O)N2CCN(C(=O)c3cc(-c4ccccn4)n[nH]3)CC2)cc1`, -164% (inactive).
To `COc1cccc(-c2cc(C(=O)N3CCN(c4ccc(N5CCOCC5)nn4)CC3)[nH]n2)c1` belongs -8.45% (inactive); to `COc1cccc(CN2C(=O)c3ccccc3C2C(=O)NCc2ccccc2OC)c1` (stereo not given), 34.7% (active).
Consider `Cc1cc(OCC(=O)Oc2ccc(-n3cnnn3)cc2)cc(C)c1Cl`, for which the inhibition was 44.3% (active).
As for `COc1ccccc1CN1C(=O)c2cc3occc3n2CC1(C)C(=O)NC1CCCCC1` (stereo not given), the figure is 13.4% (inactive); as for `O=C(NCCc1ccccc1)N1CCC(n2c(=O)[nH]c3cncnc32)C1` (stereo not given), 5.93% (inactive).
As for `Cn1c(CC2CCN(S(=O)(=O)c3cccnc3)C2)nc2cccnc21` (stereo not given), the figure is 13.9% (inactive); as for `Cc1ccc(NC(=O)Cn2cccc(S(=O)(=O)N3CCCCCC3)c2=O)c(C)c1`, -3.12% (inactive).
Regarding `C=C1CCC2[C@](C)(CCC[C@]2(C)C(=O)OC)[C@H]1CCc1ccoc1/C=C/C(=O)O` (stereo not given in full), the inhibition was 63.4% (active).
As for `O=C(NCCc1ccccc1)c1cc2c(s1)CS(=O)(=O)C2`, the figure is 3.17% (inactive).
